Screens from PubChem BioAssay.
An excerpt weighted towards active compounds, which were near 12% of everything screened.
USP17 block: inhibitors of human USP17 deubiquitinase | A8MUK1 | purified USP17, Ub-rhodamine cleavage fluorescence, 3 h | inhibition, % at 50 µM | hit rate 6.5% among 47,000
USP7 inh: human USP7 deubiquitinase inhibition; inhibition, % at 20 µM; purified USP7, Ub-rhodamine cleavage fluorescence; hit rate 0.3% among 47,000; AID 1645854; Q93009
USP8 inh: blocks human USP8 ubiquitin-rhodamine cleavage; P40818; purified USP8, Ub-rhodamine cleavage fluorescence, 30 min; inhibition, % at 20 µM; hit rate 4.2% among 47,000; AID 1645853
UCHL1 block: inhibitors of human UCHL1 deubiquitinase; purified UCHL1, Ub-rhodamine cleavage fluorescence; hit rate 0.2% among 47,000; AID 1645859; inhibition, % at 20 µM
USP10 inh: inhibitors of human USP10 deubiquitinase. purified USP10, Ub-rhodamine fluorescence, 60 min. inhibition, % at 20 µM. hit rate 1.1% among 47,000
USP30 block: inhibitors of human USP30 deubiquitinase. purified USP30, Ub-rhodamine cleavage fluorescence. Q70CQ3. inhibition, % at 25 µM. hit rate 5.3% among 47,000
* = called active by the depositor; i = inactive; · = not tested or not shown. Rule as the data show it: active = inhibition above about 30%; inactive = the rest.

SMILES	USP17 block	USP7 inh	USP8 inh	UCHL1 block	USP10 inh	USP30 block
Cc1cccc(CCNC(=O)Cn2nc(-n3c(C)ccc3C)c3c(C)cc(C)nc32)c1	-2.1	10.4	2.2	7.9	5.4	-27.0
O=C(CCc1nnc2ccc(N3CCCC3)nn12)NCCN1CCCC1	-2.4	-3.8	-2.6	-4.0	0.0	-19.9
COc1ccc(NC(=O)c2cc3c(CO)cnc(C)c3oc2=Nc2cccc(F)c2)c(OC)c1	5.8	8.6	-2.3	3.3	0.0	33.5*
CS(=O)(=O)c1ccc(CN2CCc3nc4cccnc4cc3C2)c(Cl)c1	-132.2	-134.0	-216.3	-156.8	-1.5	i
COC(=O)C(C)Sc1ncnc2c1nnn2-c1ccc(OC)cc1 (centres undefined)	37.4*	-2.8	2.3	-11.6	0.0	·
O=C(CSc1cn(CC(=O)N2CCCC2)c2ccccc12)Nc1ccc(F)cc1F	3.4	-4.5	-1.0	1.3	0.7	13.7
Cc1ccc(-c2noc(-c3cn(Cc4ccc(N)cc4)cn3)n2)cc1	0.2	1.2	-2.3	-1.4	10.1	-2.7
Cn1c(=O)c2c(nc3n(CCc4ccccc4)c(-c4ccccc4)cn23)n(C)c1=O	-0.1	1.6	-29.3	6.8	1.3	41.3*
CCOc1ccc(NC(=O)c2cc(-c3ccccc3)c(N3CCOCC3)s2)cc1	53.3*	2.7	0.0	4.6	7.9	12.8
O=C(c1ccnnc1)N1CC[C@@H]2CN(CCc3ccccc3)S(=O)(=O)[C@@H]2CC1	-16.1	-4.8	-30.3	-4.4	0.3	-6.0
Cc1cc2cc(CN(Cc3ccc4c(c3)OCO4)C(=O)Nc3ccccc3)c(=O)[nH]c2cc1C	13.1	-4.6	-57.2	-8.6	-7.3	-285.0
CC(=O)N1CCCC(c2nc(C)cc(-c3cc(F)ccc3C(=O)O)n2)C1 (centres undefined)	7.1	3.8	10.8	1.5	2.0	63.7*
O=C(Cn1cccc(S(=O)(=O)N2CCCCCC2)c1=O)Nc1ccc(F)cc1	42.0*	-20.9	16.5	-4.3	-4.7	5.4
Cc1cccc(CNC(=O)C2CCCN(S(=O)(=O)N3CCCCC3)C2)c1 (centres undefined)	·	3.9	32.3*	4.7	-0.9	10.9
COCCn1c(SCC(=O)c2ccc(F)cc2)nc2ccccc21	36.0*	-10.3	-5.5	0.1	3.2	10.4
COc1cc2c(cc1OC)-c1cc(OCC(C)C)nc(=O)n1CC2	-47.8	-10.9	1.2	-6.9	-9.5	-188.3
c1ccc(-c2noc(-c3ccc(N4CCC5(CC4)OCCO5)nc3)n2)cc1	-1.1	-1.1	5.5	-0.1	-2.3	1.7
CN(C)S(=O)(=O)c1ccc(S(=O)(=O)NCCc2ccc3c(c2)OCO3)cc1	16.2	2.3	-17.5	3.8	-0.7	45.1*
O=C(Nc1ccc2ccccc2c1)C(=O)C1C(=O)Nc2ccccc21 (centres undefined)	-22.1	2.6	61.8*	1.6	7.1	-187.7
CCOc1cccc(CNc2nc3ccncc3n(Cc3ccccc3)c2=O)c1	28.5	0.0	18.1	-4.7	-0.6	35.8*
Cc1cccc2cc(CN(Cc3ccc4c(c3)OCO4)C(=O)NCc3ccccc3)c(=O)[nH]c12	19.6	8.7	13.3	5.8	9.4	36.2*
CCc1ccc(-n2ccc(=O)c(-c3nc(-c4cccc(F)c4)no3)n2)cc1	·	-14.8	33.6*	-4.1	4.4	23.3
Cc1cccc(C)c1NC(=O)Cn1c(=O)n(CCCCC(=O)NCc2ccc3c(c2)OCO3)c(=O)c2ccccc21	32.6*	16.7	68.9*	4.2	54.3*	66.8*
CCc1ccc(OCc2nnc(SCC(=O)Nc3ccccc3OC)n2Cc2ccccc2)cc1	52.5*	6.2	18.2	9.5	12.8	49.3*
COc1ccc(CNC(=O)c2cccc(N3C(=O)N4CCc5c([nH]c6ccccc56)[C@@]4(C)C3=O)c2)cc1	-0.4	2.6	3.3	1.3	-1.8	0.0
Clc1ccc(Cn2c(NCc3ccccc3Cl)nc3ccccc32)cc1	6.0	-34.5	-1.7	7.0	13.6	34.2*
CSc1cccc(NC(=O)C2C3C=CC4(O3)C2C(=O)N(Cc2ccc(C)cc2)C4C(=O)NC2CCCCC2)c1 (centres undefined)	49.7*	-3.2	20.4	3.5	8.5	17.6
COc1ccc(OC)c(CNC(=O)c2sc3ncnc(N4CCCC4)c3c2C)c1	-2.0	-2.7	-159.5	2.0	1.6	18.4
